Assay outcomes from PubChem.
Hits are enriched below; roughly 1.9% of the tested compounds scored in any of these assays.
PREPL inh = inhibitors of human prolyl oligopeptidase-like enzyme PREPL. Q4J6C6. recombinant PREPL, fluorescence polarization activity-based probe. inhibition, % at 5.96 µM. 320,000 compounds, 0.68% hits. AID 2751; in the data active = inhibition above about 43%
LYPLA1 counter = blocks human lysophospholipase 1, a PME1 counter-screen. O75608. AID 2174. inhibition, % at 5.9 µM. 320,000 compounds, 0.16% hits. recombinant LYPLA1, FP-Rh probe fluorescence polarization;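 active = inhibition above the mean of all tested compounds plus 3 SD, set per campaign, cut at about 14% in these data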;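 note: inhibitors block serine hydrolase probe labeling of LYPLA1 so polarization falls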
Target sequence (O75608 whole entry, looked up): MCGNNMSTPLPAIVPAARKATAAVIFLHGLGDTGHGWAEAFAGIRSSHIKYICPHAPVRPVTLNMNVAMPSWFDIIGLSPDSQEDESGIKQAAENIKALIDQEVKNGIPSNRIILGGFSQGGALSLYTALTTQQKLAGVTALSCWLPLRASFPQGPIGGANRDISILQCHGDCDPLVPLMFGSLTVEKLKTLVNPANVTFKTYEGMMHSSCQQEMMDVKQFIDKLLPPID
Fam108B inh = Fam108B inhibition, counter-screen for RBBP9 inhibitors; recombinant Fam108B, FP-Rh probe fluorescence polarization; inhibition, % at 9.51 µM; 300,000 compounds, 0.33% hits;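 active = inhibition above the screen mean inhibition plus 3 SD, computed separately per campaign, cut at about 18% in these data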;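 note: inhibitors lower polarization as less probe binds the enzyme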
GSTO1 inh = GSTO1 inhibition, counter-screen for RBBP9 inhibitors | inhibition, % at 5.96 µM | P78417 | recombinant GSTO1, activity-based probe fluorescence polarization | 300,000 compounds, 1.1% hits;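 active = inhibition above the campaign mean inhibition plus 3 SD, cut at about 35% in these data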
PME-1 inh = PME-1 (human) inhibition; AID 2130; inhibition, % at 5.9 µM; recombinant PME-1, FP-Rh probe fluorescence polarization; 320,000 compounds, 0.53% hits;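 active = inhibition above the campaign mean of all compounds plus 3 SD, cut at about 26% in these data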;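 note: competitive labeling of PME-1 active site by serine hydrolase directed probe; inhibitors block probe labeling so polarization falls and inhibition rises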
Target sequence (Q9Y570 whole entry, looked up): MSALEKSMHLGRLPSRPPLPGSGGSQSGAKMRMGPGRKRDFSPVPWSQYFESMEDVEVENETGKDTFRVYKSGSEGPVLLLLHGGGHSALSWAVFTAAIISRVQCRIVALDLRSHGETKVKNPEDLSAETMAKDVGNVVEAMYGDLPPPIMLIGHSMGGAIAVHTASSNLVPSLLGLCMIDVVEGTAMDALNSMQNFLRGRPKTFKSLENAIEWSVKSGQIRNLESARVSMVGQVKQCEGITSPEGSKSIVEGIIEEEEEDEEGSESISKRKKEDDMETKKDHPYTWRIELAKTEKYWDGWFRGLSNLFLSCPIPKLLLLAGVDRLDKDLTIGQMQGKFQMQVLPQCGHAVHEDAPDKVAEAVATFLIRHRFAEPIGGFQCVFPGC
LYPLA2 counter = counter-screen for PME1 inhibitors: inhibitors of human LYPLA2 | O95372 | recombinant LYPLA2, FP-Rh probe fluorescence polarization | inhibition, % at 5.9 µM | 320,000 compounds, 0.38% hits | AID 2177;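 active = inhibition above the screen-wide mean plus 3 SD, limit set per campaign, cut at about 26% in these data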
LYPLA2 confirm = LYPLA2 (human) inhibition, confirmation counter-screen; AID 2232; recombinant LYPLA2, FP-Rh probe fluorescence polarization; 1,100 compounds, 72% hits; inhibition, % at 5.9 µM; shares compounds with LYPLA2 counter;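 active = mean inhibition across replicates above the hit cutoff set in the primary screen, cut at about 26% in these data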;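 note: blocked labeling of the enzyme by serine hydrolase FP-Rh probe lowers polarization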
LYPLA2 gel ABPP = blocks human acyl-protein thioesterase 2 in gel ABPP | shares compounds with LYPLA2 counter | inhibition, % at 20 µM | rhLYPLA2 in mouse brain proteome, gel ABPP FP-Rh | 150 compounds, 30% hits;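 active = inhibition of LYPLA2 enzyme probe labeling above about 50%, limit read from the data; inactive = inhibition below that limit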;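 note: loss of FP-Rh probe labeling of the LYPLA2 gel band measured as band density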
Large screens that a line does not name were inactive (follow-up assays come after a bar, where shown).

O=C(CCC(=O)N1CCN(c2ccc(C(F)(F)F)cn2)CC1)c1cccs1	LYPLA2 counter 32.1 (no result: Fam108B inh, GSTO1 inh) | LYPLA2 confirm inactive
CCOC(=O)C1CCN(C(=O)c2ccc(Oc3cc(Cl)cc(Cl)c3)o2)CC1	LYPLA2 counter 26.5 | LYPLA2 confirm 48.9
Cc1cccc(Oc2coc3cc(O)ccc3c2=O)c1	none
[C-]#[N+][C@H](O[C@@H]1O[C@H](CO)[C@@H](O)[C@H](O)[C@H]1O)c1ccccc1	none
CS(=O)(=O)N1CCC(C(=O)NCc2ccccc2)CC1	none
Cc1nc(Nc2ccc(F)cc2)nc(Nc2ccc(F)cc2)c1[N+](=O)[O-]	none
COc1ccc(N2CCN(C(=O)CSc3ccc([N+](=O)[O-])cc3)CC2)cc1	LYPLA2 counter 54 | LYPLA2 confirm 49
COc1ccc(C(=O)NC(=S)NCc2cccnc2)cc1[N+](=O)[O-]	LYPLA2 counter 34.8 | LYPLA2 confirm inactive
C[C@@H]1CN([C@@H](C)CO)C(=O)Cc2cc(NC(=O)Nc3ccc(F)cc3)ccc2O[C@@H]1CN(C)Cc1ccc(Cl)c(Cl)c1	none (no result: LYPLA1 counter, Fam108B inh, GSTO1 inh, PME-1 inh, LYPLA2 counter)
CCc1nnc(NC(=O)CCN2C(=O)/C(=C/c3cc(OC)c(OC)c(OC)c3)SC2=S)s1	none
CCCCN(C(=O)COC(=O)c1ccc(C=O)cc1)c1c(N)n(CCC)c(=O)[nH]c1=O	none (no result: Fam108B inh, GSTO1 inh)
CO/N=C/c1ccc(N2CCN(C(=O)c3ccc(C)cc3)CC2)c([N+](=O)[O-])c1	LYPLA2 counter 36.6 | LYPLA2 confirm 38.7
COC(=O)C1CCN(C(=O)COC(=O)c2cc(-c3ccccc3)nc3ccc(OC)cc23)CC1	none (no result: Fam108B inh, GSTO1 inh)
O=C1CCCC2=C1C(c1cccs1)Nc1ccc3ncccc3c12 (stereo not given)	none
COc1ccc2c(c1)O[C@H](c1ccc3c(c1)OCO3)[C@@H](O)C2=O	LYPLA2 counter 64.2 | LYPLA2 confirm 57.8 | LYPLA2 gel ABPP inactive
Cc1cccc(NC(=O)c2sc3ncn(CC(=O)N4CCN(c5ccccn5)CC4)c(=O)c3c2C)c1	none
COc1ccc(C(=O)NCC(=O)N2CCN(c3ncccn3)CC2)cc1OC	none (no result: Fam108B inh, GSTO1 inh)
O=C1CCCN1CCCNc1ncnc2c1cnn2-c1ccc(Cl)cc1	LYPLA2 counter 30.3 | LYPLA2 confirm 29.4
COc1ccc(Cn2c(CCC(=O)Nc3ccccc3OC)nc3cccnc32)cc1	none
O=C1c2ccccc2C(=O)N1Cc1cc(-c2ccc(Cl)cc2)no1	none
CC1CCCCN1c1nnc(NC(=O)c2cc(-c3ccc(Br)cc3)on2)s1 (stereo not given)	none
O=C(c1ccc(F)cc1)C1CCN(CCn2c(=S)[nH]c3ccccc3c2=O)CC1	LYPLA2 counter 26.5 | LYPLA2 confirm 28.5
CCc1cc(C(=O)N2CCCC(N3CCN(c4cccc(C(F)(F)F)c4)CC3)C2)n(C)n1 (stereo not given)	LYPLA2 counter 81.3 | LYPLA2 confirm 74.2 | LYPLA2 gel ABPP inactive
CC(C)(C)NC(=O)Cn1nnc(-c2ccc(OCc3c(F)cccc3Cl)cc2)n1	none
CCN(CC)S(=O)(=O)c1ccc(N2CCOCC2)c(NC(=O)CNCCc2ccccc2)c1	LYPLA2 counter 53.0 | LYPLA2 confirm 57.6 | LYPLA2 gel ABPP inactive
CCNc1nc(NCC)n2c(SCC(=O)Nc3ccc(F)cc3[N+](=O)[O-])nnc2n1	none
COc1cc(/C=C2/SC(=S)N(CC(=O)Nc3cccnc3)C2=O)cc(OC)c1OC	none
COc1ccc(C(=O)NC(=S)Nc2cccc3ncccc23)cc1[N+](=O)[O-]	LYPLA2 counter 47.7 | LYPLA2 confirm 51.2 | LYPLA2 gel ABPP inactive
CCN(CC(=O)NCc1cccs1)S(=O)(=O)c1ccc(F)c(F)c1F	none
COc1ccc(CN2CCNC(=O)C2CC(=O)NCc2cn3ccc(C)cc3n2)c(OC)c1 (stereo not given)	none
CCn1c(=O)n(CC)c2cc([N+](=O)[O-])ccc21	none
COc1ccc(CCNC(=O)COc2ccc(-c3ccc(C)cc3)cc2)cc1OC	LYPLA2 counter 45 | LYPLA2 confirm 40
C=CCNC(=O)NC(=O)COC(=O)/C=C/c1cccc([N+](=O)[O-])c1	none
Nc1cc(Cl)ccc1N1CCCCC1	none
O=C1CC(N2CCN(c3cccc(C(F)(F)F)c3)CC2)C(=O)N1c1ccc(F)cc1 (stereo not given)	LYPLA2 counter 55.0 | LYPLA2 confirm 48.7
Nc1nc(N2CCN(C/C=C/c3ccccc3)CC2)nc2ccccc12	LYPLA2 counter 42.2 | LYPLA2 confirm 39.0
O=C(c1ccc(S(=O)(=O)NCc2ccco2)cc1)N1CCCC1	none
CCOC(=O)c1c(NC(=O)CN2CCOCC2)sc(C(=O)NC)c1C	none
Cc1ccc(N2CCOCC2)c2c1C(=O)c1ccccc1C2=O	none
O=c1c2c([N+](=O)[O-])cc([N+](=O)[O-])cc2sn1Cc1ccccc1	none
O=C(Cn1cc([N+](=O)[O-])cn1)Nc1ccc(Cn2cc(Br)cn2)cc1	LYPLA2 counter 56 | LYPLA2 confirm 57 | LYPLA2 gel ABPP inactive
O=C(COc1ncnc2ccccc12)c1ccc(Cl)cc1	LYPLA2 counter 28.6 | LYPLA2 confirm inactive
CCOC(=O)C(Cc1ccccc1)c1ccnc2ncnn12 (stereo not given)	LYPLA2 counter 34.6 | LYPLA2 confirm inactive
NC(=O)c1ccc(Oc2ccc3c(c2)CCC3)c([N+](=O)[O-])c1	LYPLA2 counter 30 | LYPLA2 confirm 29
CN(C(=O)COc1ccc([N+](=O)[O-])cc1)C1CCS(=O)(=O)C1 (stereo not given)	LYPLA2 counter 31 | LYPLA2 confirm inactive
O=C(CSc1nc2ccccc2o1)Nc1nncs1	none
COc1ccccc1N1CCN(C(=S)Nc2ccc(S(=O)(=O)N3CCOCC3)cc2)CC1	none
CCn1c(C)nc2cc(C(=O)NNC(=S)Nc3ccc(OC)cc3)ccc21	none
Cc1ccccc1/C=N/Nc1nc2ccccc2[nH]1	none
Cc1cccnc1NC(=O)C(c1ccccc1)c1ccccc1	LYPLA2 counter 27 | LYPLA2 confirm inactive
C#CCOCCOCCOCCNc1nc(N2CCN(C(=O)CCCCCCCCCCNC(=O)[C@H](CO)n3cc(CCCSC)nn3)CC2)nc(N2CCN(C(=O)CCCCCCCCCCNC(=O)[C@H](CCCN=C(N)N)n3cc(C[C@@H](C)CC)nn3)CC2)n1	none
O=C(/C=C/c1ccc([N+](=O)[O-])cc1)N1CCN(Cc2ccccc2)CC1	LYPLA2 counter 31.8 | LYPLA2 confirm 39.5
C/C(C=NNC(=O)Cn1nnc(N)n1)=C\c1ccc(C(C)C)cc1	none (no result: PREPL inh, LYPLA1 counter, Fam108B inh, GSTO1 inh, PME-1 inh, LYPLA2 counter) | LYPLA2 gel ABPP 69.0
